Normalised indicator fluorescence data for 68 molecules are collected here from the supplement of paper PMC11865577.

The structures appear in SMILES notation. Structures can show the parent of a compound that is named as a salt.

This experiment has as its system SARS-CoV-2 low-rank motif (SARS-low). The experiment in a line: normalised indicator fluorescence (fraction of RNA + indicator signal without compound); higher = less displacement of indicator (weaker competition). To be noted: compound concentration: 5 uM, 30 min. The gist of the method:
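For the displacement screen, RNA and a TO-PRO-1 or TO-PRO-3 indicator were held in 20 mM phosphate pH 7.0 with 20 mM NaCl and 80 mM KCl in 96-well plates. After adding 0.25 μL of each 1 mM DMSO stock (about 5 uM final) and waiting 30 min, fluorescence was measured on an Infinite 200 PRO with excitation at 485 or 620 nm. Each value is the mean of two independent experiments, expressed as blank-subtracted indicator fluorescence relative to the no-compound RNA-plus-indicator signal.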

[1] abbreviates: indicator: TO-PRO-3 0.5 uM, RNA concentration: 0.5 uM.
[2] abbreviates: indicator: TO-PRO-1 0.1 uM, RNA concentration: 0.1 uM.

In the case of `C[C@@H]1O[C@@H](O[C@@H]2[C@@H](O)[C@H](OCCc3ccc(O)c(O)c3)O[C@H](CO)[C@H]2OC(=O)/C=C/c2ccc(O)c(O)c2)[C@H](O)[C@H](O)[C@H]1O` [Verbascoside], the normalised indicator fluorescence under setting [1] came out at 1.16. For `CC(=O)O[C@H]1C[C@@]2(C)[C@@H](C[C@@H](O)[C@H]3[C@@]4(C)CC[C@@H](O)[C@@H](C)[C@@H]4CC[C@@]32C)/C1=C(\CCC=C(C)C)C(=O)O` [Fusidine], the normalised indicator fluorescence by setting is: under setting [2], 1.26; under setting [1], 1.12. In the case of `O=c1cc(-c2ccc(O)c(-c3c(O)cc(O)c4c(=O)cc(-c5ccc(O)cc5)oc34)c2)oc2cc(O)cc(O)c12` [Amentoflavone], the normalised indicator fluorescence under setting [2] was 1.31. In the case of `CCc1cc(C(N)=S)ccn1` [Ethinamide], the normalised indicator fluorescence by setting is: under setting [2], 1.15; under setting [1], 1.12. For `Nc1ncnc2c1ncn2[C@@H]1O[C@H](CO)[C@@H](O)[C@@H]1O` [Vidarabine] the same measures were 1.11 and 1.17. For `COC1=C(OC)C(=O)C(CCCCCCCCCCO)=C(C)C1=O` [Idebenone] the same measures were 1.21 and 1.12. As to `O=c1c(O)c(-c2ccccc2)oc2cc(O)cc(O)c12` [Galangin], the normalised indicator fluorescence under setting [2] was determined as 1.12 and the normalised indicator fluorescence under setting [1] is 1.28. As to `Cn1cc(C2=C(c3cn(CCCSC(=N)N)c4ccccc34)C(=O)NC2=O)c2ccccc21` [Ro 31-8220 Mesylate], the normalised indicator fluorescence under setting [1] is 1.01.

As for `CC1(C)OC(=O)C=C[C@]2(C)[C@H]3CC[C@@]4(C)[C@H](c5ccoc5)OC(=O)[C@H]5O[C@]54[C@]3(C)C(=O)C[C@@H]12` [Obacunone], the normalised indicator fluorescence is, setting by setting: under setting [2], 1.14; under setting [1], 0.991. For `O=c1ncn2nc(Sc3ccc(F)cc3F)ccc2c1-c1c(Cl)cccc1Cl` [Neflamapimod], the normalised indicator fluorescence under setting [2] is 1.2 and the normalised indicator fluorescence under setting [1] is 1.17. Take `CNc1ccc([N+](=O)[O-])c(Nc2ccc3[nH]ncc3c2)n1`: the normalised indicator fluorescence was determined as 1.01 under setting [2] and 1.14 under setting [1].

Turning to `CN1CCN(c2nc(C3=C(c4c[nH]c5ccccc45)C(=O)NC3=O)c3ccccc3n2)CC1` [Sotrastaurin], the normalised indicator fluorescence runs as follows: under setting [2], 1.4; under setting [1], 1.29. For `O=C1c2c(O)cc(O)cc2OC(c2ccc(O)c(O)c2)C1O` (stereo unspecified) [Taxifolin] the same measures were 1.25 and 1.31. As for `OC[C@H]1O[C@@H](Oc2ccc(O)cc2)[C@H](O)[C@@H](O)[C@@H]1O` [Arbutin], the normalised indicator fluorescence was 1.1 under setting [2] and 1.25 under setting [1].

On to `NC(=O)N/N=C/c1ccc([N+](=O)[O-])o1` [Furacilin], for which the normalised indicator fluorescence turned out to be 1.11 under setting [2] and 1.05 under setting [1]. For `COC(=O)c1ccc([C@H]2c3[nH]c4ccccc4c3C[C@H](C(=O)OC)N2C(=O)CCl)cc1` the same measures were 1 and 1.16. For `CC1=NN(c2ccccc2)C(=O)C1` [Edaravone] the same measures were 1.13 and 1.32. `CN(C)CCCN1c2ccccc2CCc2ccc(Cl)cc21` [Clomipramine hydrochloride]: the normalised indicator fluorescence by setting is: under setting [2], 1.07; under setting [1], 1.13. For `Cc1c(F)cc(C(=O)NC2CC2)cc1-c1ccc(C(=O)NCC(C)(C)C)cn1` [Losmapimod] the same measures were 1.24 and 1.04. For `Fc1ccc(-c2nc3n(c2-c2ccncc2)CCS3)cc1` the same measures were 1.3 and 1.15. For `Oc1ccc(OCc2ccccc2)cc1` [Monobenzone] the same measures were 1.17 and 1.21. For `O=C1O[C@H]([C@@H](O)CO)C(O)=C1O` [L(+)-Ascorbic acid], the normalised indicator fluorescence under setting [2] was determined as 1.18 and the normalised indicator fluorescence under setting [1] was determined as 1.24. For `CCc1oc2ccccc2c1C(=O)c1cc(Br)c(O)c(Br)c1` [Benzbromarone] the same measures were 1.02 and 1.4. For `CC1(C)CC(=O)c2c(C(F)(F)F)nn(-c3ccc(C(N)=O)c(N[C@H]4CC[C@H](O)CC4)c3)c2C1` the same measures were 1.02 and 1.08. Take `CCCC(C(=O)OCCN(CC)CC)(c1ccccc1)c1ccccc1` [Proadifen hydrochloride]: the normalised indicator fluorescence runs as follows: under setting [2], 1.28; under setting [1], 1.04.

For the molecule `Oc1ccc(OC2CCCCO2)cc1` (stereo unspecified) [Deoxyarbutin], the normalised indicator fluorescence runs as follows: under setting [2], 1.17; under setting [1], 0.988. Regarding `CC(C)N(CCCCOCC(=O)NS(C)(=O)=O)c1cnc(-c2ccccc2)c(-c2ccccc2)n1` [Selexipag], the normalised indicator fluorescence under setting [2] amounted to 1.21 and the normalised indicator fluorescence under setting [1] is 1.13. For `CCOc1cc(C(=O)N2CCC(N3CCN(C)CC3)CC2)ccc1Nc1ncc2c(n1)N(C1CCCC1)c1ccccc1C(=O)N2C` the same measures were 1.2 and 1.03. Take `C/C1=C/CC[C@H](C)C(=O)C[C@@H](C(C)C)C(=O)C1` [Curdione]: the normalised indicator fluorescence runs as follows: under setting [2], 1.15; under setting [1], 1.1. As to `CO[C@@H]1[C@H](N(C)C(=O)c2ccccc2)C[C@H]2O[C@]1(C)n1c3ccccc3c3c4c(c5c6ccccc6n2c5c31)C(=O)NC4` [Midostaurin], the normalised indicator fluorescence under setting [1] is 1.35.

On to `O=[N+]([O-])c1ccc(-c2nc(-c3ccc(F)cc3)c(-c3ccncc3)[nH]2)cc1`, for which, under setting [1], the normalised indicator fluorescence was 0.939. Turning to `O=C(O)C(O)Cc1ccc(O)c(O)c1` (stereo unspecified) [Sodium Danshensu], the normalised indicator fluorescence under setting [2] was determined as 0.934 and the normalised indicator fluorescence under setting [1] came out at 0.931. In the case of `C[C@H]1[C@H](C)CC[C@]2(C(=O)O)CC[C@]3(C)C(=CC[C@@H]4[C@@]5(C)C[C@@H](O)[C@H](O)[C@@](C)(CO)[C@@H]5CC[C@]43C)[C@H]12` [Asiatic acid], the normalised indicator fluorescence turned out to be 1.08 under setting [2] and 0.985 under setting [1]. For `CC1(C)C=Cc2c(ccc3c2OC[C@@H](c2ccc(O)cc2O)C3)O1` [Glabridin], the normalised indicator fluorescence under setting [2] turned out to be 1.12 and the normalised indicator fluorescence under setting [1] was determined as 1.2. As to `COc1ccc(O)cc1` [4-Methoxyphenol], the normalised indicator fluorescence under setting [2] was determined as 1.12 and the normalised indicator fluorescence under setting [1] turned out to be 1.27. For `O=C(Nc1nc2ccc(NC(=O)C34CC5CC(CC(C5)C3)C4)cc2s1)c1ccccc1` the same measures were 1.49 and 1.12. For `COc1ccc(C(=C2C(=O)Nc3ccccc32)c2ccc(OC)cc2)cc1` the same measures were 1.38 and 1.17. For `COc1c(C)cnc(Cn2cnc3c(Cl)nc(N)nc32)c1C` the same measures were 1.13 and 1.17.

Consider `C[C@H]1[C@H](C)CC[C@]2(C(=O)O[C@@H]3O[C@H](CO[C@@H]4O[C@H](CO)[C@@H](O[C@@H]5O[C@H](C)[C@H](O)[C@@H](O)[C@H]5O)[C@H](O)[C@H]4O)[C@@H](O)[C@H](O)[C@H]3O)CC[C@]3(C)C(=CC[C@@H]4[C@@]5(C)C[C@@H](O)[C@H](O)[C@@](C)(CO)[C@@H]5CC[C@]43C)[C@H]12` [Asiaticoside], for which the normalised indicator fluorescence under setting [2] was found to be 1.05 and the normalised indicator fluorescence under setting [1] worked out at 1.3. Consider `CCNC(=O)c1[nH]nc(-c2cc(Cl)c(O)cc2O)c1-c1ccc(OC)cc1`, for which the normalised indicator fluorescence amounted to 1.25 under setting [2] and 1.22 under setting [1]. For `CO[C@H]1/C=C/O[C@@]2(C)Oc3c(C)c(O)c4c(c3C2=O)C2=NC3(CCN(CC(C)C)CC3)NC2=C(NC(=O)/C(C)=C\C=C\[C@H](C)[C@H](O)[C@@H](C)[C@@H](O)[C@@H](C)[C@H](OC(C)=O)[C@@H]1C)C4=O` [Rifabutin] the same measures were 1.1 and 1.16.

For the molecule `Oc1cc(O)c2c(c1)O[C@H](c1ccc(O)c(O)c1)[C@@H](O)C2` [(+)-Catechin Hydrate], the normalised indicator fluorescence is, setting by setting: under setting [2], 0.966; under setting [1], 1.16. For `C[S+]([O-])c1ccc(-c2nc(-c3ccc(F)cc3)c(-c3ccncc3)[nH]2)cc1` (stereo unspecified) the same measures were 1.04 and 0.92. For `Cc1cc(NC(=O)c2cccc(NC(=O)/C=C/CN(C)C)c2)ccc1Nc1nccc(-c2cccnc2)n1` the same measures were 0.999 and 1.14. For `CC(=O)Oc1c(C)c(C)c2c(c1C)CCC(C)(CCC[C@H](C)CCC[C@H](C)CCCC(C)C)O2` (stereo partly specified) [Vitamin E Acetate] the same measures were 1.05 and 1.21. `Cc1cccc(CC(=O)N2CCc3c2ccc(-c2cn(C)c4ncnc(N)c24)c3F)n1`: the normalised indicator fluorescence runs as follows: under setting [2], 1.06; under setting [1], 1.05.

Turning to `N=C(NCCCCCCNC(=N)NC(=N)Nc1ccc(Cl)cc1)NC(=N)Nc1ccc(Cl)cc1` [Chlorhexidine hydrochloride], the normalised indicator fluorescence turned out to be 1.01 under setting [2] and 1.01 under setting [1]. With `O=C(Nc1ccc2[nH]nc(-c3ccncc3)c2c1)[C@@H]1CCN(CC(=O)N2CCN(c3ccc(-c4ncccn4)cc3)CC2)C1`, the normalised indicator fluorescence turned out to be 1.11 under setting [2] and 1.26 under setting [1].

For the molecule `Oc1ccc(-c2nc(-c3ccc(F)cc3)c(-c3ccncc3)[nH]2)cc1`, the normalised indicator fluorescence under setting [2] is 1.2 and the normalised indicator fluorescence under setting [1] is 1.23. For `O=c1ccc2ccc(O)cc2o1` [7-Hydroxycoumarin] the same measures were 1.25 and 1.16. For `CN(C)C[C@@H]1CCn2cc(c3ccccc32)C2=C(C(=O)NC2=O)c2cn(c3ccccc23)CCO1` [Ruboxistaurin hydrochloride] the same measures were 1.14 and 0.961. For `NC(=O)c1ccccc1Nc1ccnc(Nc2cccc(O)c2)n1` the same measures were 1.1 and 1.06. Turning to `O=c1cc(-c2ccccc2)oc2cc(O)c(O)c(O)c12` [Baicalein], the normalised indicator fluorescence under setting [2] was 0.791 and the normalised indicator fluorescence under setting [1] stood at 0.739. For `COc1nc(-c2ccc3c(c2)OCO3)n(-c2ccc(NC(=O)CSc3ccccc3)cc2)n1` [SecinH3] the same measures were 1.55 and 0.816. As to `CN(NC(=O)CC(=O)NN(C)C(=S)c1ccccc1)C(=S)c1ccccc1` [Elesclomol], the normalised indicator fluorescence came out at 1.17 under setting [2] and 1.25 under setting [1]. As for `COC(=O)C1=CC[C@@]23CC[C@@H]([C@@](C)(/C=C/C=C(\C)C(=O)O)OC2=O)[C@@]3(OC(C)=O)CC1` [Pseudolaric Acid B], the normalised indicator fluorescence by setting is: under setting [2], 0.981; under setting [1], 1.27. For `O=c1cc(-c2ccc(O)cc2)oc2cc(O)cc(O)c12` [Apigenin] the same measures were 1.22 and 1.27.

`N#Cc1c(NC(=O)c2cccc3ccccc23)sc2c1CCCC2`: the normalised indicator fluorescence under setting [2] amounted to 1.03 and the normalised indicator fluorescence under setting [1] is 1.1. Regarding `O=C(O)/C=C/c1ccc(Cn2ccnc2)cc1` [Ozagrel], the normalised indicator fluorescence reads like this: under setting [2], 1.09; under setting [1], 1.21. For `O=C(NC(Cc1cc(=O)[nH]c2ccccc12)C(=O)O)c1ccc(Cl)cc1` (stereo unspecified) [Rebamipide] the same measures were 1.3 and 1.07. For `Cc1c(C)c2c(c(C)c1O)CCC(C)(C(=O)O)O2` (stereo unspecified) [Trolox] the same measures were 1.24 and 1.07.

As to `[I-].[K+]` [Potassium iodide], the normalised indicator fluorescence by setting is: under setting [2], 1.21; under setting [1], 1.29. For `O=C(O)CCc1ccc(O)cc1O` [Hydroumbellic acid] the same measures were 1.15 and 1.15. Consider `N#CC(c1ccnc(OCc2ccc(CN3CCOCC3)cc2)n1)c1nc2ccccc2s1` (stereo unspecified), for which the normalised indicator fluorescence was 1.59 under setting [2] and 0.556 under setting [1]. For `CC(=O)O[C@H]1C[C@@]2(C)[C@@H](C[C@@H](O)[C@H]3[C@@]4(C)CC[C@@H](O)[C@@H](C)[C@@H]4CC[C@@]32C)/C1=C(\CCC=C(C)C)C(=O)O` [Sodium fusidate] the same measures were 1.11 and 1.04.

Consider `Cn1cc(-c2ccc3c(c2)CCN3C(=O)Cc2cccc(C(F)(F)F)c2)c2c(N)ncnc21`, for which the normalised indicator fluorescence came out at 1.35 under setting [2] and 1.24 under setting [1]. Turning to `O=C(/C=C/C=C/c1ccc2c(c1)OCO2)N1CCCCC1` [Piperine], the normalised indicator fluorescence under setting [2] came to 1.02 and the normalised indicator fluorescence under setting [1] came out at 1.15. For `O=CN1CC/C(=C/c2ccc3c(c2)OCO3)C1=O` the same measures were 1.02 and 1.08.
